Hits are enriched below; roughly 3.2% of the tested compounds scored in any of these assays.
Nrf2 ARE act – activates Nrf2 signaling. Potency, µM (highest dose often 46.1 µM), usual class: activators. AREc32 ARE-luciferase reporter (MCF7-derived line), luminescence, 24 h. AID 624171. 410,000 compounds, 0.31% hits; also: nearly all actives have a fitted effect of over 65% in size
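For detection, Steady-Glo was added and plates sat 30 min at RT; before that, AREc32_Fluc cells grown overnight in OPTI-MEM/5% FBS had been treated with 23 nL compound for 24 hr at 37 deg C.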
p53 reactivation – restores transcriptional activity of mutant p53 | 320,000 compounds, 0.063% hits | Potency, µM (top dose mostly 92.2 µM), most hits filed as activators | H1299 p53-A138V BP100-luciferase reporter, luminescence, 24 h | AID 504706; also: nearly all actives have a fitted effect of over 45% in size
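H1299 (p53-null), stable ts p53-A138V + BP100-Luc; 1000 cells/well, Opti-MEM/10% FBS; cpd 4 pt, 1:5; 24 h, 37 deg C, 5% CO2; detection reagent 10 min RT; luminescence.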
A549 viability – counter-screen for Nrf2 inhibitors: cytotoxicity in A549 cells. AID 504648. 390,000 compounds, 0.16% hits. Potency, µM (doses to about 46 µM), most hits filed as inhibitors. A549 ARE-Fluc cells, CellTiter-Fluor viability, 18-24 h
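A549 ARE-Fluc cells in 5% FBS OPTI-MEM, 5000 cells/well, rested 2 h then exposed to compounds in concentration-response for 18-24 h at 37 °C. Viability by CellTiter-Fluor fluorescence (Ex 405/Em 525) after 30 min; luciferase luminescence (BugLite, 15 min, RT) read afterwards.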
IL-2 act – activates IL-2 in a cell-based reporter assay. IL-2 activation reporter assay, cell-based qHTS; stimulated with anti-CD3/CD4/CD28 beads; in transgenic mouse T cells. activation, % (series mostly up to about 46 µM). 360,000 compounds, 0.065% hits. AID 652025; in the data active = activation above about 50%; inconclusive = mostly about 30% to 49%
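Readout is EGFP and DsRed signal by fluorescent plate cytometry after 18 h at 37 degrees C. Transgenic mouse T cells (750/well) received compound for 60 min before bead stimulation (anti-CD3, anti-CD4, anti-CD28); memory T cells served as non-tolerant control.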
BRCA1 expr up – BRCA1 expression activation. MCF7-BRCA1-FFLuc reporter, luminescence, 48 h; response scale: scaled: vehicle 0%, 10 µM genistein 100%. Potency, µM (titrated, usually from 46.1 µM), most hits filed as activators. 380,000 compounds, 1.1% hits; also: nearly all actives have a fitted effect of over 80% in size
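Using MCF7 cells harboring a BRCA1 firefly luciferase reporter, plated 2 h before compound pinning, the screen measured luminescence after 48 h incubation. Responses were normalized to DMSO and 10 microM genistein, then fitted for concentration-effect.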
Nrf2 inh – Nrf2 pathway inhibition; A549 ARE-Fluc reporter, luciferase luminescence, 18-24 h; Potency, µM (highest dose often 46 µM), usual class: inhibitors; 360,000 compounds, 2.1% hits; also: nearly all actives have a fitted effect of over 60% in size
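Nrf2 activity is the BugLite luminescence, read 15 min after reagent at room temperature, following CellTiter-Fluor cytotoxicity readout (30 min, 37C). Compound titrations were applied for 18-24 h to 5000 A549 ARE_Fluc cells/well in 5% FBS OPTI-MEM.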
A number is an active result; 0 = inactive; ? = inconclusive; - = no result given; [ ] = dose if it differs, or a comment. Unless noted, calls follow the shape of the dose curve; as a rule, active = well fitted curve in the direction sought with a large enough effect; inconclusive = small, poorly fitted or top-dose-only effect, or another doubt; inactive = no such curve, though single readings can be large; an effect the other way counts as inactive or inconclusive.

SMILES | Nrf2 ARE act | p53 reactivation | A549 viability | IL-2 act | BRCA1 expr up | Nrf2 inh
COc1ccc(N(C(C)C(=O)N2CCCC2)S(C)(=O)=O)cc1 (centres undefined) | 0 | 0 | 0 | 0 | 0 | 0
O=C(Nc1ccc2c(c1)OCO2)c1ccc2sc([C@@H]3O[C@H](CO)[C@@H](O)[C@H]3O)nc2c1 | 0 | - | - | 0 | 3.16µM | -
CC1CCN(C(=O)c2cc(-c3ccco3)on2)CC1 | 14µM | 0 | 0 | 0 | 0 | ?
CN(c1ccc(C(=O)Nc2ccc3c(c2)OCCO3)cc1)S(C)(=O)=O | 0 | ? | 0 | 0 | 0 | ?
O=C(/C=C/c1ccc(OC(F)F)cc1)Nc1cccc(S(=O)(=O)NC2=NCCCCC2)c1 | 0 | 0 | ? | 0 | 0 | 18.4µM
Cc1c(C(=O)OCC(=O)N2CCCC(C)C2)oc2ccccc12 (centres undefined) | 0 | 0 | 0 | 0 | 10µM | 0
CN=C1S/C(=C\c2ccc(O)c(OC)c2)C(=O)N1C | 0 | - | 0 | 0 | 10µM | 0
O=C(O)/C=C/C(=O)c1c(-c2ccccc2)[nH]c2ccccc12 | 10µM | 0 | 0 | 0 | 0 | 0
COc1ccc(NC(=O)C(NC(=O)/C=C\c2ccc3c(c2)OCO3)c2ccc(C)cc2)cc1 (centres undefined) | 0 | - | 0 | - | - | 0[9.27 µM]
O=Cc1nc(Nc2cc(F)cc(F)c2)nc(NC2CCCC2)n1 | - | - | 0 | - | - | 0
O=C(/C=C/c1ccco1)Nc1ccc(S(=O)(=O)N2CCOCC2)cc1 | 11.2µM | 0 | 0 | 0 | 0 | 0
COc1cccc(S(=O)(=O)NCc2ccc(C(=O)Nc3cccc(Cl)c3)cc2)c1 | 0 | 0 | ? | 0 | 0 | -
COc1ccc(C2Nc3ccccc3C(=O)N2Cc2ccccc2OC)cc1COc1ccc(NC(C)=O)cc1 (centres undefined) | - | - | 0 | - | - | 0
CCOc1ccc(C(c2c(O)cc(C)n(CCOC)c2=O)N2CCN(c3ccccc3F)CC2)cc1 (centres undefined) | 0 | - | 0 | - | - | -
CCc1nn(CC(=O)Nc2ccc(C)c(F)c2)c(=O)c2cc3cc(C)ccc3n12 | 0 | - | 0 | - | 0 | ?
Cc1ccc(CNC(=O)[C@]2(C(F)(F)F)C[C@H](CCc3ccccc3)CCCO2)o1 | - | - | 0 | - | - | 0
CN(C)c1ccc(CN(Cc2ccco2)C(=O)c2ccco2)cc1 | 0 | 0 | 0 | 0 | 0 | 0
COc1ccc(NS(=O)(=O)c2ccc(C)c(C(=O)N(C)CCc3ccc(OC)c(OC)c3)c2)cc1 | 0 | 0 | 0 | 0 | 0 | 21µM
CCN(CC)CCNC(=O)c1cc(-c2cccnc2)nc2ccc(S(=O)(=O)N3CCC(C)CC3)cc12 | 0 | 0 | 23.1µM | 0 | 0 | ?
CCOc1ccc(S(=O)(=O)N2CCN(c3nc(-c4ccccc4)nc4ccccc34)CC2)cc1OCC | - | - | 0 | - | 0 | 0
Cc1cc(Oc2ccc(C#N)cc2)nc(NCc2ccccc2)n1 | 0 | 0 | 0 | 0 | 0 | 16µM
O=[N+]([O-])c1ccc(/C=N/Nc2nc(N3CCCC3)nc(N3CCCC3)n2)o1 | 0 | 0 | ? | 0 | 0 | 23µM
COc1cccc(-c2cc(C(F)(F)F)nc(-n3cc(Cl)cn3)n2)c1 | 0 | 0 | 0 | 0 | 0 | 10µM
CCOC(=O)c1c(C)oc2ncnc(Nc3ccc(OC)c(OC)c3)c12 | 0 | - | 0 | - | - | -
O=C(CSc1cn(Cc2ccccc2)c2ccccc12)N1CCOCC1 | 0 | 0 | 0 | 0 | 7.9µM | ?
SMILES | Nrf2 ARE act | p53 reactivation | A549 viability | IL-2 act | BRCA1 expr up | Nrf2 inh
FC(F)(F)c1nc(-c2cccnc2)ncc1-c1nnnn1-c1ccccc1 | 0 | 0 | 0 | 0 | 0 | 0
O=C(C[n+]1cc(Br)cc(Br)c1)c1ccc2c(c1)CCCC2 | - | - | - | - | 0 | -
COc1ccc(Cn2c(SCc3ccc(C(=O)NC4CCCCC4)cc3)nc3cccnc32)cc1 | 0 | - | ? | - | - | 18µM
CC(=O)C1=C(C)NC(SCC(=O)c2ccc(Cl)c(Cl)c2)=C(C#N)C1c1ccco1 (centres undefined) | 0 | 0 | 0 | 0 | 0 | ?
Cc1cccc(-c2cc3nc(C)cc(C)n3n2)c1 | ? | 0 | 0 | 0 | 1.58µM | ?
O=C(NCc1ccco1)c1ccc(Cl)c(S(=O)(=O)N2CCc3ccccc32)c1 | 0 | 0 | 0 | 0 | 0 | 23.1µM
O=c1c(=O)n(-c2ccccc2)ccn1Cc1cccc(C(F)(F)F)c1 | 0 | - | 0 | - | - | 0
CC(=O)C1CCC2C3CCC4=CC(=O)CC[C@]4(C)[C@@]3(F)C(O)C[C@]12C (some centres undefined) | 0 | 0 | 0 | 0 | 0 | 2.9µM
COC(=O)c1ccc2nc(-c3ccco3)c(Cc3ccc(OC)cc3C)n2c1 | 11.2µM | - | - | 0 | 0 | -

High-throughput results (PubChem)
